S1P1 agonist: activates the human S1P1 receptor. P21453. S1P1 agonist cell-based reporter assay. activation, % at 4.5 µM. hit rate 1.5% among 16,000. AID 1044; in the data active = activation above about 80%
Luminol counter: quenches luminol chemiluminescence in Nox1 counter-screen. HRP/luminol/H2O2 chemiluminescence counterscreen. hit rate 0.4% among 16,000. inhibition, % at 6.7 µM; also: reference of the scale not given here
NOTCH agonist: activates NOTCH signaling in reporter cells. NOTCH signaling luciferase reporter cells, luminescence. activation, % at 2.5 µM. hit rate 0.4% among 15,000. AID 434982; in the data active = activation above about 2.2%
PME-1 Maybr inh: inhibitors of human PME-1 in Maybridge library; recombinant PME-1, FP-Rh probe fluorescence polarization; inhibition, % at 9 µM; hit rate 0.5% among 16,000; Q9Y570; AID 2291; in the data active = inhibition above about 30%
Nox1 inh: human Nox1 inhibition | Q9Y5S8 | inhibition, % at 6.7 µM | hit rate 0.81% among 16,000 | AID 1792 | HT29 cells, luminol chemiluminescence ROS
rat GALR2 ag: activates the rat galanin receptor 2; O08726; cell-based GALR2 agonist screen; activation, % at 10 µM; hit rate 0.5% among 16,000; AID 833; in the data active = activation above about 15%
Target sequence (O08726 whole entry, looked up): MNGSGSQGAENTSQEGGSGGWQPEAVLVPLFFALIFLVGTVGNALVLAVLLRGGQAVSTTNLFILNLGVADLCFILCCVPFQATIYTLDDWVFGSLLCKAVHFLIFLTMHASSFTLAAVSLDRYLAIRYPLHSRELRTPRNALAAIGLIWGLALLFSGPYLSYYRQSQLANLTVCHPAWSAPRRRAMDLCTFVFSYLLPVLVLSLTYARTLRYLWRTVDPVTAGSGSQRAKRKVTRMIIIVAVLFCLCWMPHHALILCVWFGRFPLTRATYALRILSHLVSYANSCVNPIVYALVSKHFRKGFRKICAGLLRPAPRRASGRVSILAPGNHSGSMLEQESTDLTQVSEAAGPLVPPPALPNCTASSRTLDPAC
The depositor's hits bear a star; x = no result shown. A selection: hits, their analogues and other compounds. The true share with any hit is near 4%. Rule as the data show it, unless noted: active = inhibition above about 75%; inactive = the rest.

SMILES	S1P1 agonist	Luminol counter	NOTCH agonist	PME-1 Maybr inh	Nox1 inh	rat GALR2 ag
O/N=C(/c1ccccn1)C1CCCCC1	-10	3	-1	-2	-12	-4
Cc1ccc(OS(=O)(=O)c2c(Cl)sc(Cl)c2Br)c([N+](=O)[O-])n1	23	-4	-1	40*	12	-6
Nc1nc(Nc2ccccc2)n[nH]1	-20	13	x	-2	78*	-9
Cc1nnsc1C(=O)Nc1ccccc1SCc1cccc(C(F)(F)F)c1	88*	3	0	-6	-47	-11
O=S1(=O)CC=C(Cl)C1	28	3	x	24	-16	-9
Nc1nc(NCc2ccccn2)n[nH]1	6	2	0	0	90*	-4
CCOC(=O)c1ccc(NC(=S)NC)cc1	-11	-2	2.9*	5	-24	-4
CSc1cccc(N/C(=N\S(=O)(=O)c2ccccc2)NN)c1	-4	8	-1	43*	-50	-4
Cc1nnsc1C(=O)Nc1ccccc1SCc1noc(-c2cccs2)n1	-6	2	-1	1	-21	-8
Cc1cc(-c2onc(C)c2-c2noc(C)n2)no1	0	-1	0	1	-55	-4
N#CC(CO)Cc1cc([N+](=O)[O-])ccc1N1CCCCC1 (configuration not stated)	95*	4	0	2	-25	-7
N#CC(CO)Cc1cc([N+](=O)[O-])ccc1N1CCOCC1 (configuration not stated)	3	-3	-1	3	2	-8
COc1nc(Nc2ccccc2)nc(OC)n1	-19	-1	-1	0	-45	-8
COc1cc(C(=O)NC(=S)NC(N)=O)cc(OC)c1OC	0	3	0	1	-57	-8
CCOC(=O)CC(=O)CSc1cc(C)c(Cl)cc1Cl	-3	-5	0	4	10	-2
Cc1ccc(S(=O)(=O)Oc2ccc(C)cc2Br)cc1	7	-1	0	-1	-46	-7
O=C(O)/C=C/C(=O)NNC(=O)c1ccccc1-n1cccc1	3	4	0	0	-52	-8
COc1cc(NC(=O)Nc2ccc(Cl)cc2)c(-n2c(C)ccc2C)cc1OC	-11	4	-1	74*	-3	-4
O=C(Cc1nn[nH]n1)Nc1ccc(F)c(Cl)c1	-5	4	x	-1	-27	-6
N#CCCN(Cc1cccs1)C(=O)c1cccs1	24	3	0	0	-49	-5
CSc1cccc(N/C(=N\S(=O)(=O)c2ccccc2)SCC(=O)O)c1	16	8	0	6	19	-5
CC(C)(C)c1c(C#N)sc2sc(C#N)c(N)c12	11	-1	0	0	-42	-8
O=C(Cc1cccs1)Nc1ccc(OC(F)(F)F)cc1	5	-1	0	5	3	-7
NNC(=O)Oc1ccccc1	3	-7	0	7	-52	-4
O=C(OCc1ccccc1)c1cnc(N2CCSCC2)nc1C(F)(F)F	33	-2	0	-3	-32	-5
SMILES	S1P1 agonist	Luminol counter	NOTCH agonist	PME-1 Maybr inh	Nox1 inh	rat GALR2 ag
O=C(Nc1ccc(-c2cnco2)cc1)c1csc([N+](=O)[O-])c1	105*	3	0	-14	-60	-1
CCn1c2ccccc2c2cc(N3C(=O)C=CC3=O)ccc21	110*	3	-1	-24	-6	-9
CCOC(=O)c1nsc(/C(C)=N/Nc2ccccc2)c1N	-7	0	0	7	98*	-1
CSc1sc(C(=O)NCC2CC2)cc1S(=O)(=O)C(C)C	-3	1	0	4	-20	17*
O=C1c2ccc3ccccc3c2-c2cccc3cccc1c23	-5	1	0	40*	-22	-7
COCCCn1c(SCC(=O)Nc2ccc(C(C)C)cc2)nnc1-c1csc(C)n1	-14	-2	-1	1	5	-4
COC(=O)c1sccc1NC(=O)CC1C(=O)NCCN1C(=O)c1ccccc1 (configuration not stated)	-1	0	-1	46*	-39	-3
Fc1ccc(-n2c(Cc3ccsc3)n[nH]c2=S)cc1	-18	84*	0	-1	-51	-6
O=S(=O)(Nc1cc(C(F)(F)F)cc(C(F)(F)F)c1)c1cccc2nsnc12	89*	-4	0	5	55	-3
Cc1c(C)c(C)c(C(=O)c2ccccc2C(=O)NN)c(C)c1C	81*	2	0	-5	-9	-7
CS(=O)(=NS(=O)(=O)c1ccc(Cl)cc1)c1ccccc1 (configuration not stated)	-9	12	0	41*	2	0
O=C(Oc1cccc(N2CCOCC2)c1)c1ccc(CSC(=S)N2CCSCC2)cc1	8	3	-1	-6	-42	-8
NNC(=O)c1ccccc1-n1cccc1	3	0	0	6	7	-9
O=c1cc(Nc2ccc(OC(F)(F)F)cc2)c2ccccc2o1	9	-9	-1	54*	3	-13
N#Cc1c(N)nc(Sc2ccc(Cl)cc2)c(C#N)c1-c1ccco1	-2	-1	0	-4	3	-6
CC(=O)Nc1ccc(/C=N/NC(=O)c2ccc(C(C)(C)C)cc2)cc1	13	-6	0	3	11	-8
Cc1ccc(OC(=O)c2sc3ccccc3c2Cl)c([N+](=O)[O-])n1	1	-4	0	4	-15	-7
